Assay results published in PubChem BioAssay (NCI).
This is part of a sample that, as a whole, favours compounds with a hit. Of some 83,000 tested, about 20% had one in any assay.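 Cells were grown in 96-well plates and exposed to the test compound at a single concentration for 48 hours; results are reported as percent growth, with values below 10 considered active.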 Values without a mark were called inactive. Activity calls are given as the source filed them.

Experiments:
Assay in all cases: NCI-60 one-dose screen, 48 h (100 = growth as untreated, 0 = no growth, -100 = all killed)
Details in all cases: 10 µM unless noted
DU-145 prostate = system: DU-145 prostate
K-562 leukemia = system: K-562 leukemia
MALME-3M melanoma = system: MALME-3M melanoma
MDA-MB-231 breast = system: MDA-MB-231 breast
RXF 393 renal = system: RXF 393 renal
SF-268 CNS = system: SF-268 CNS
SF-295 CNS = system: SF-295 CNS
SF-539 CNS = system: SF-539 CNS
UACC-257 melanoma = system: UACC-257 melanoma
M14 melanoma = system: M14 melanoma
HCT-15 colon = system: HCT-15 colon
HT29 colon = system: HT29 colon
SNB-75 CNS = system: SNB-75 CNS
SNB-19 CNS = system: SNB-19 CNS
U251 CNS = system: U251 CNS
PC-3 prostate = system: PC-3 prostate
SK-MEL-5 melanoma = system: SK-MEL-5 melanoma
UACC-62 melanoma = system: UACC-62 melanoma
LOX IMVI melanoma = system: LOX IMVI melanoma
SK-MEL-28 melanoma = system: SK-MEL-28 melanoma

| Structure (SMILES) | growth (DU-145 prostate) | growth (K-562 leukemia) | growth (MALME-3M melanoma) | growth (MDA-MB-231 breast) | growth (RXF 393 renal) | growth (SF-268 CNS) | growth (SF-295 CNS) | growth (SF-539 CNS) | growth (UACC-257 melanoma) | growth (M14 melanoma) | growth (HCT-15 colon) | growth (HT29 colon) | growth (SNB-75 CNS) | growth (SNB-19 CNS) | growth (U251 CNS) | growth (PC-3 prostate) | growth (SK-MEL-5 melanoma) | growth (UACC-62 melanoma) | growth (LOX IMVI melanoma) | growth (SK-MEL-28 melanoma) |
| --- | --- | --- | --- | --- | --- | --- | --- | --- | --- | --- | --- | --- | --- | --- | --- | --- | --- | --- | --- | --- |
| CN(C)CCCOc1ccc(C(=C(c2ccccc2)C2CCCC2)c2ccc(OCCCN(C)C)cc2)cc1 | -99% (active) | -4.67% (active) | -89.6% (active) | -86.4% (active) | -83.1% (active) | -81.9% (active) | -82% (active) | -89.4% (active) | -88.7% (active) | -80.7% (active) | -89.2% (active) | -86.3% (active) | -66.1% (active) | -80.4% (active) | -74.4% (active) | -65.5% (active) | -95.7% (active) | -91.6% (active) | -84.3% (active) | -96.4% (active) |
| CC(=O)/C(N=Nc1ccc2oc(=O)ccc2c1)=C(\C)O | 48.5% | 9.96% (active) | 58.3% | 61.2% | 51.6% | 45.7% | 22.5% | 51.5% | 37.5% | 35.7% | 16.5% | 24.4% | 67.8% | 29% | 23.3% | 20.7% | 9.01% (active) | 33.8% | 19% | 47.3% |
| O=C1C(SCc2ccccc2)=C(Cl)CN1c1ccccc1 | 102% | 62% | 94.6% | 93.1% | 105% | 105% | 97.8% | 95% | 106% | 97.7% | 95.8% | 106% | 92.2% | 96.2% | 101% | 109% | 99.4% | 93.1% | 42.8% | 98.9% |
| O=c1[nH][nH]c(-c2ccc(F)cc2)c1-c1nc2ccccc2s1 | 104% | 98.1% | 84% | 85% | 99.7% | 98.1% | 103% | 94.8% | 107% | 89.1% | 85% | 110% | 88.4% | 80.5% | 98.8% | 90.3% | 98.8% | 81.8% | 93.1% | 97.7% |
| CCOC(=O)C(=O)Nc1ccc2c(ccn2C(=O)c2cccc(F)c2)c1 | 67.7% | 101% | 102% | 107% | 104% | 99% | 92% | 91.5% | 99.1% | 95.3% | 95.8% | 101% | 74.3% | 91.6% | 105% | 99.6% | 96.3% | 93.5% | 96.3% | 99.1% |
| C=C(C)[C@@H]1CC[C@]2(COP(=O)(OCC)OCC)CC[C@]3(C)[C@H](CC[C@@H]4[C@@]5(C)CC[C@H](OP(=O)(OCC)OCC)C(C)(C)[C@@H]5CC[C@]43C)[C@@H]12 | 69.7% | 19.6% | 50.8% | 50.7% | 45.3% | 64.6% | 14.6% | 70.5% | 46.8% | 51.6% | 6.86% (active) | 35.2% | 75.3% | 50.7% | 42.2% | 22.7% | 11.5% | 43.1% | 25.4% | 77.5% |
| C=C(C)[C@@H]1CC[C@]2(C(=O)N3CCN(C)CC3)CC[C@]3(C)[C@H](CC[C@@H]4[C@@]5(C)CC[C@H](OP(=O)(OCC)OCC)C(C)(C)[C@@H]5CC[C@]43C)[C@@H]12 | 101% | 29.6% | 106% | 83.6% | 59.5% | 87.3% | 89.4% | 84.8% | 82.9% | 102% | 60.2% | 76.1% | 89.7% | 90.9% | 78.8% | 44.3% | 69.7% | 81.6% | 44.6% | 104% |
| CN1CCN(Cc2ccc(NC(=O)c3cncc(C#Cc4cnc5ccc(OCCCS(C)(=O)=O)nn45)c3)cc2C(F)(F)F)CC1 | 1.01% (active) | 5.44% (active) | -80.5% (active) | -20.7% (active) | -79.6% (active) | -45.8% (active) | 0.237% (active) | -68.4% (active) | -27.6% (active) | -78.9% (active) | 3.14% (active) | -10.8% (active) | -91.7% (active) | 1.67% (active) | -4.26% (active) | 1.61% (active) | -57% (active) | -57.3% (active) | -82.6% (active) | -21.8% (active) |
| Cn1ncc2ncc(-c3ccc4ncc(C#N)c(N5CCc6cc(F)c(Cl)cc65)c4c3)cc21 | 30% | 39.7% | 39.5% | 26.7% | -17.4% (active) | 49.7% | 22.9% | 27.1% | 54.9% | 44.9% | 23.2% | 41.4% | -1.84% (active) | 51.6% | 48.6% | 26% | 39.5% | 20.8% | 19.3% | 48.4% |
| CN1CCN(Cc2ccc(NC(=O)c3cncc(C#Cc4cnc5ccc(OCC(F)F)nn45)c3)cc2C(F)(F)F)CC1 | -85.8% (active) | 0.0269% (active) | -86.2% (active) | -66.7% (active) | -81% (active) | -56.6% (active) | -76.6% (active) | -90.6% (active) | -33.7% (active) | -89% (active) | -57.4% (active) | -66% (active) | -95.1% (active) | -31.7% (active) | -72.7% (active) | -19.4% (active) | -95.7% (active) | -46.8% (active) | -91.2% (active) | -82.4% (active) |
| O=C(CCCCCCNC(=O)C(O)(O)C(F)(F)F)Nc1ncc(-c2ccccc2)s1 | 3.28% (active) | 11.7% | 13.6% | 15.9% | -48.5% (active) | 1.35% (active) | -35.1% (active) | 13.9% | 20.8% | 14.3% | 2.35% (active) | 4.15% (active) | 35.1% | 6.24% (active) | -62.6% (active) | 22.7% | -67.2% (active) | -76.6% (active) | -78.2% (active) | -19.6% (active) |
| CN(C)c1ccc(-c2cc(-c3c[nH]c4ccccc34)nc(N)c2C#N)cc1 | 49.2% | 17.5% | 64.4% | 36% | 2.37% (active) | 52.3% | 26.8% | 37.5% | 56.9% | -27.1% (active) | 11.9% | 11.3% | 21.1% | 40.7% | 26.5% | 37% | 29.8% | 42% | 11.3% | 59.8% |
| CCOC(=O)c1cnc2c(-c3ccc(Cl)c(Cl)c3)cnn2c1 | 104% | 21.7% | 75.7% | 81.5% | 79.7% | 92.7% | 82.9% | 85.9% | 81.9% | 60% | 40.8% | 56.8% | 59.9% | 82.5% | 80.4% | 73% | 79.8% | 60.8% | 79% | 80.4% |
| O=C1Nc2ccccc2/C1=N\c1nnc(-c2ccccc2)o1 | 107% | 103% | 89.7% | 82.9% | 92% | 98.1% | 92.8% | 97.8% | 100% | 95.9% | 87.2% | 99.2% | 59.9% | 91.5% | 97.8% | 79% | 94.3% | 79.7% | 102% | 106% |
| CCOC(=O)Nc1ccc2c(ccn2C(=O)c2cccc(F)c2)c1 | 29.5% | 14.2% | 61.7% | 52.8% | 19.3% | 65.8% | 19.6% | 0.0722% (active) | 74.4% | 25.3% | 29% | 1.15% (active) | 13.2% | 27.8% | 25.7% | 42% | 27.7% | 32.3% | 49.4% | 61.5% |
| CN1CCN(c2ccc(Nc3nc(NCCNS(=O)(=O)c4ccc(Cl)cc4)c4sccc4n3)cc2)CC1 | 98.2% | 9.68% (active) | 105% | 95% | 41.2% | 70% | 97.9% | 85.5% | 87.5% | 102% | 47.7% | 44.3% | 72.9% | 104% | 60.1% | 81.8% | 93.6% | 98.5% | 92% | 94.5% |
